Measurements: PubChem BioAssay
Entries with a potency or affinity are not part of this list. Results filed as inconclusive are left out. Active and inactive are the calls of the source. Unless noted, the rule behind the calls is not given here.

What was measured:
[1] = cytotoxicity in PAX8-dependent RMG-1 cells, dose response, cell-based, cherry-pick (AID 687029;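 active = signal drop whose fitted half-maximal concentration is at most twice the top valid dose, in every test run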;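 note: cells exposed to compound for 96 hours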)
[2] = cytotoxicity in IOSE-T80 ovarian epithelial cells, dose response, selectivity assay for PAX8 inhibitor project, cell-based, cherry-pick (AID 687032;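 active = fitted half-maximal concentration for viability loss no higher than twice the top valid dose, in every repeat run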;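 note: cells exposed to compound for 96 h before reading; 0% = neutral control wells and -100% = 2 µM mitoxantrone kill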)
[3] = inhibitors of CMV-promoter luciferase reporter, dose response, counter-screen for Pax8 inhibitor project, cell-based, HEK293, luminescence, dry powder (AID 743020;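 active = signal-lowering compounds whose fitted half-maximal concentration is at or below twice the top tested dose in every run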;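 note: HEK293 cells stably expressing the CMV luciferase reporter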)
[4] = non-specific cell cytotoxicity, dose response, cytotoxicity control for PAX8 inhibitor project, plate reader, dry powder samples (AID 743021)
[5] = IGROV1 ovarian cancer cell cytotoxicity, dose response, PAX8 inhibitor project, plate reader, dry powder samples (AID 743043);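 note: more negative means fewer viable cells or more cytotoxicity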
[6] = NIH:OVCAR-3 ovarian cancer cell cytotoxicity, dose response, PAX8 inhibitor project, plate reader, dry powder samples (AID 743044); conditions: max activity: at 35 µM, stronger effect = lower value unless noted
[7] = IOSE-T80 ovarian epithelial cell cytotoxicity, dose response, cytotoxicity control for PAX8 inhibitor project, plate reader, dry powder samples (AID 743045);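 note: 0% = neutral control median and -100% = positive control median; more negative values mean more cell killing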
[8] = A2780 ovarian cancer cell cytotoxicity, dose response, cytotoxicity control, plate reader, dry powder samples (AID 743046);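 note: 0% = neutral control wells and -100% = cytotoxic reference compound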
[9] = cytotoxicity in OVCAR8 ovarian cancer cells, dose response, PAX8 project, cell-based, plate reader, dry powder samples (AID 743197)

Measured: max activity

C#CCN(C[C@H]1[C@H](OC(=O)Nc2c(C)noc2C)[C@H](OC(=O)Nc2c(C)noc2C)C[C@@H](C(=O)OC)[C@H]1C(=O)OC)S(=O)(=O)c1ccc(C)cc1
inactive: [1] | [2] | [3] | [4]

O=C(CCc1ccc(S(=O)(=O)NCc2ccccc2)cc1)NCc1ccco1
inactive: [1] | [2] | [3] | [4]

O=C(Nc1cccc(Br)c1)c1ccc2c(c1)SC1=NS(=O)(=O)CCN12
inactive: [1] | [2] | [3] | [4]

O=C(Nc1cccc(Cl)c1)Nc1csc([N+](=O)[O-])c1
inactive: [1] | [2] | [3] | [4]

Cn1nnnc1Sc1ncnc2scc(-c3cccc(C(F)(F)F)c3)c12
inactive: [1] | [2] | [3] | [4]

O=C(N/N=C/c1ccc(Cl)c([N+](=O)[O-])c1)c1cc(-c2ccc3c4c(cccc24)CC3)n[nH]1
inactive: [1] | [2] | [3] | [4]

CC(C)OCCCNC(=O)c1cccc(NC(=O)c2ccccc2)c1
inactive: [1] | [2] | [3] | [4]

CC(C)=CCC/C(C)=C/CNC(=O)C[C@H]1C[C@H](C(=O)N2CCOCC2)[C@@]2(C)c3[nH]c4ccc(Cl)cc4c3CCN2C1=O
inactive: [1] | [2] | [3] | [4]

CCc1ccc(CNC(=O)C2CCCN(c3nnc(C)c4c(C)n(-c5ccccc5)nc34)C2)cc1 (centres undefined)
inactive: [1] | [2] | [3] | [4]

FC(F)(F)c1nnc2c(Sc3ccc(Cl)cc3)nc3ccccc3n12
inactive: [1] | [2] | [3] | [4]

C=C1C2(C(=O)Nc3ccc(SC(F)F)cc3)CCC(C2)C1(C)C (centres undefined)
inactive: [1] | [2] | [3] | [4]

O=C(O)c1cccc(N/N=C/c2cccs2)c1
inactive: [1] | [2] | [3] | [4]

CC1=C(C(=O)OC2CCCCC2)C(c2cccnc2)n2ncnc2N1 (centres undefined)
inactive: [1] | [2] | [3] | [4]

CCN(CC)c1ccc(C(NC(=O)C(C)C)c2ccc3cccnc3c2O)cc1 (centres undefined)
inactive: [1] | [2] | [3] | [4]

CCOC(=O)Nc1ccc2c(c1)N(C(=O)CCCl)c1ccccc1[S@]2=O
inactive: [1] | [2] | [3] | [4]

Oc1ccc(C[C@H]2CNC(=S)N2CC2CCCN2C[C@H](Cc2ccccc2)N2C[C@H](Cc3ccc(O)cc3)N(CCc3ccccc3)C2=S)cc1 (some centres undefined)
inactive: [1] | [2] | [3] | [4]

Cc1ccc2c(c1C)-c1c(ccc(C)c1C)C(=O)C2=O
inactive: [1] | [2] | [3] | [4]

CCO[C@H]1OC(C(=O)N2CCN(Cc3ccccc3)CC2)=C[C@@H](c2ccc(C(F)(F)F)cc2)[C@@H]1CCCO
inactive: [1] | [2] | [3] | [4]

C[C@H](CO)N1C[C@H](C)[C@@H](CN(C)Cc2ccncc2)Oc2ccc(NC(=O)Nc3ccc(C(F)(F)F)cc3)cc2CC1=O
inactive: [1] | [2] | [3] | [4]

Cc1ccc(S(=O)(=O)CCC(=O)c2ccc(O)cc2O)cc1
inactive: [1] | [2] | [3] | [4]

O=S(=O)(/C(=C/c1ccc(C(F)(F)F)cc1)c1nc2ccccc2[nH]1)c1ccccc1
inactive: [1] | [2] | [3] | [4]

COC(C(=O)C(O)C(C)O)C1Cc2cc3cc(OC4CC(OC5CC(O)C(O)C(C)O5)C(O)C(C)O4)c(C)c(O)c3c(O)c2C(=O)C1OC1CC(OC2CC(OC3CC(O)C(OC)C(C)O3)C(O)C(C)O2)C(O)C(C)O1 (centres undefined)
inactive: [1] | [2] | [3] | [4]

C[C@@H](NC(=O)c1nc[nH]c1C(=O)N[C@@H](Cc1ccccc1)C(=O)OC(C)(C)C)c1ccccc1
inactive: [1] | [2] | [3] | [4]

Oc1ccc(/C=N\Nc2cc(N3CCOCC3)nc(N3CCOCC3)n2)c(O)c1
inactive: [1] | [2] | [3] | [4]

Cc1ccc(S(=O)(=O)c2nc(S(=O)(=O)c3ccccc3)sc2N2CCN(C)CC2)cc1
inactive: [1] | [2] | [3] | [4]

O=C1c2ccccc2C(=O)c2[nH]c(=O)[nH]c21
inactive: [1] | [2] | [3] | [4]

C[C@H](O)C#Cc1ccc2c(c1)O[C@H](CN(C)Cc1ccc(-c3ccccc3)cc1)[C@@H](C)CN([C@@H](C)CO)S2(=O)=O
inactive: [1] | [2] | [3] | [4]

C=C1C(=O)O[C@@H]2[C@H]1CC[C@H](C)[C@]1(O)CCC(=O)[C@@]21C
inactive: [1] | [2] | [3] | [4]

O=C(NC1CCCCC1)C(c1cccs1)N(C(=O)Cc1c[nH]c2ccccc12)c1ccc(F)cc1 (centres undefined)
inactive: [1] | [2] | [3] | [4]

O=C(C[C@H]1CC[C@@H]2[C@H](COC[C@@H](O)CN2S(=O)(=O)c2cccc(Cl)c2)O1)Nc1ccc(-c2ccccc2)cc1
inactive: [1] | [2] | [3] | [4] | [5] | [6] -18.4% | [7] | [8]

C[C@@H]1CN([C@H](C)CO)C(=O)c2c(c3ccccc3n2C)-c2ccccc2CO[C@H]1CN(C)C(=O)Nc1cccc(C(F)(F)F)c1
inactive: [1] | [2] | [3] | [4] | [5] | [6] -25.5% [at 16 µM, stronger effect = lower value] | [7] | [8]

O=C(C[C@H]1C[C@@H]2c3cc(NC(=O)Nc4ccc(C(F)(F)F)cc4)ccc3O[C@@H]2[C@@H](CO)O1)NCCc1ccccc1
inactive: [1] | [2] | [3] | [4] | [5] | [6] -7.36% [at 8 µM, stronger effect = lower value] | [7] | [8]

COc1ccccc1C#Cc1ccc([C@@H]2[C@@H](C#N)N(C(=O)C3CCCCC3)[C@H]2CO)cc1
inactive: [1] | [2] | [3] | [4] | [5] | [6] 26.7% [at 30 µM, stronger effect = lower value] | [6] | [7] | [8] | [9]

C[C@@H]1CCCCO[C@H](CN(C)Cc2ccc(C(F)(F)F)cc2)[C@@H](C)CN([C@@H](C)CO)C(=O)c2cc(NS(=O)(=O)c3ccc(Cl)cc3)ccc2O1
inactive: [1] | [2] | [3] | [4] | [5] | [6] -151% | [7]

CN1c2ccc(C3=CCCCC3)cc2[C@H]2[C@H](CCN2C(=O)NC2CCCCC2)[C@@H]1CO
inactive: [1] | [2] | [3] | [4] | [5] | [6] 17.4% [at 0.56 µM, stronger effect = lower value] | [7] | [8]

C[C@H](CO)N1C[C@H](C)[C@@H](CN(C)Cc2ccc(Cl)c(Cl)c2)OCCCC[C@H](C)Oc2ccc(NS(=O)(=O)c3ccc(Cl)cc3)cc2C1=O
inactive: [1] | [2] | [3] | [4] | [5] | [6] -25.3% | [7]

Cc1ccc(S(=O)(=O)Nc2ccc3c(c2)C(=O)N([C@H](C)CO)C[C@@H](C)[C@H](CN(C)S(=O)(=O)c2ccccc2)OCCCC[C@H](C)O3)cc1
inactive: [1] | [2] | [3] | [4] | [5] | [6] -31.1% | [7]

COc1ccc(NC(=O)Nc2ccc3c(c2)C(=O)N([C@H](C)CO)C[C@@H](C)[C@@H](CN(C)C(=O)Cc2ccccc2)OCCCC[C@H](C)O3)cc1
inactive: [1] | [2] | [3] | [4] | [5] | [6] -34.5% | [7]

Cc1[nH]nc2nc(SCC(=O)NC3CCCCC3)n(-c3ccc(Br)cc3)c(=N)c12
inactive: [1] | [2] | [3] | [4]

C[C@@H]1CN([C@@H](C)CO)C(=O)c2cc(NC(=O)Nc3ccc(C(F)(F)F)cc3)ccc2O[C@@H](C)CCCCO[C@H]1CN(C)C(=O)c1ccccc1
inactive: [1] | [2] | [3] | [4] | [5] | [6] 12.6% [at 0.26 µM, stronger effect = lower value] | [7]

C[C@H]1CN([C@@H](C)CO)C(=O)c2c(c3ccccc3n2C)-c2ccccc2CO[C@H]1CN(C)S(=O)(=O)c1ccc(C(F)(F)F)cc1
inactive: [1] | [2] | [3] | [4] | [5] | [6] -24.4% | [7] | [8]

CCCCn1cnc2c(c(-c3ccccc3)c(-c3ccccc3)n2Cc2ccco2)c1=N
inactive: [1] | [2] | [3] | [4]

COc1ccc2c(c1)C(C)=CC(C)(C)N2S(=O)(=O)c1ccc(Br)cc1
inactive: [1] | [2] | [3] | [4] | [5]

Cc1ccc(S(=O)(=O)Nc2ccc3c(c2)C(=O)N([C@@H](C)CO)C[C@H](C)[C@@H](CN(C)Cc2ccc(Cl)c(Cl)c2)OCCCC[C@@H](C)O3)cc1
inactive: [1] | [2] | [3] | [4] | [5] | [6] -5.1% [at 16 µM, stronger effect = lower value] | [7] | [8]

COc1cccc(S(=O)(=O)N(C)C[C@H]2OCc3ccccc3-c3c(n(C)c4ccccc34)C(=O)N([C@H](C)CO)C[C@H]2C)c1
inactive: [1] | [2] | [3] | [4] | [5] | [6] 28.2% [at 2.1 µM, stronger effect = lower value] | [7]

C[C@@H]1CN([C@@H](C)CO)C(=O)c2cc(NC(=O)Nc3ccc(C(F)(F)F)cc3)ccc2O[C@@H](C)CCCCO[C@@H]1CN(C)Cc1ccc2c(c1)OCO2
inactive: [1] | [2] | [3] | [4] | [5] | [6] -5.57% [at 16 µM, stronger effect = lower value] | [7]

CS(=O)(=O)N1C[C@@H]2N[C@H](C1)[C@@H]2c1ccc(-c2ccccc2)cc1
inactive: [1] | [2] | [3] | [4] | [5] | [6] 15.8% [at 1 µM, stronger effect = lower value] | [7] | [8]
